Results filed as inconclusive are left out. The source made the active and inactive calls. Unless noted, the call rests on the fitted dose curve.

A short description of experiment [1]: Nuclear factor erythroid 2-related factor 2/antioxidant responsive element (Nrf2/ARE) small molecule agonists: qHTS cell viability counter screen in human keratinocytes (AID 1919968; active means well fitted curve in the direction sought with a large enough effect in the repeat runs; an effect the other way counts as inactive or inconclusive; further: nearly all actives have a fitted effect of over 55% in size). The procedure, abridged:
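Cytotoxicity was multiplexed with the Nrf2/ARE luciferase assay in the same wells. Stably transfected HaCaT keratinocytes were treated with test compounds for 23 h at 37 C. Cell viability was then measured by CellTiter-Fluor fluorescence.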
Background: In qHTS, concentration-response curves come from the screen itself.

A short description of experiment [2]: Nuclear factor erythroid 2-related factor 2/antioxidant responsive element (Nrf2/ARE) small molecule agonists: luciferase reporter gene qHTS assay in human keratinocytes (AID 1919969). Further: nearly all actives have a fitted effect of over 35% in size. Further: potency means the concentration at half of the fitted maximal effect.
Experiment [3] addresses KiSS-1 receptor (Homo sapiens) (UniProt Q969F8). The experiment can be described thus: Human kisspeptin (KISS1R) small molecule agonists, calcium flux assay in KISS1R-HEK293 cells (AID 1920064; active means well fitted curve in the direction sought with a large enough effect in the repeat runs; an effect the other way counts as inactive or inconclusive). The procedure, abridged:
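Agonist activity is monitored as intracellular calcium rise in engineered HEK293 cells carrying human KISS1R. Cells are dye-loaded for 1 h at 37 C before compound addition, and fluorescence is recorded for 3 min.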
On the technique in general: Calcium assays in cells follow changes in intracellular calcium, usually with a dye or a luminescent sensor.

Experiment [4] is described as follows: G protein-coupled receptor (GPCR) small molecule agonists, calcium flux assay: HEK293 wild type cell line counter screen (AID 1920065). The procedure, abridged:
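Seed cells, incubate 18 h (37 C, 5% CO2); add calcium dye, 1 h at 37 C; pin-transfer compounds, ATP control or DMSO; read fluorescence 480/540 nm each second for 3 min.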

A short description of experiment [5]: p53 small molecule agonists, cell-based qHTS assay with rat liver microsomes (AID 1963578). The method, boiled down: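 Metabolic activation by rat liver microsomes and NADPH, each 0.5 mg/mL final, added right after compounds to p53RE-bla reporter cells (4,000/well, plated 5 h earlier). 16 h at 37 C, then LiveBLAzer substrate for 2 h at room temperature in the dark; fluorescence read-out.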

Experiment [6] is described as follows: p53 small molecule agonists, cell-based qHTS assay with human liver microsomes: qHTS cell viability counter screen (AID 1963579). Further: nearly all actives have a fitted effect of over 45% in size. The procedure, abridged:
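Metabolic activation used human liver microsomes and NADPH, both 0.5 mg/mL final, over 16 hours at 37 C on p53RE-bla cells (4,000/well). Cytotoxicity measured by CellTiter-Glo luminescence, 30 min at room temperature.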

Experiment [7] can be described thus: p53 small molecule agonists, cell-based qHTS assay with rat liver microsomes: qHTS cell viability counter screen (AID 1963580). Further: nearly all actives have a fitted effect of over 45% in size. The method, boiled down:
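After the beta-lactamase ratio was read, CellTiter-Glo was added to the same wells and luminescence measured at 30 min; cells had been treated 16 h at 37 C with compounds, rat liver microsomes and NADPH (0.5 mg/mL final each).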

A short description of experiment [8]: p53 small molecule agonists, cell-based qHTS assay: qHTS cell viability counter screen (AID 1963581). Further: nearly all actives have a fitted effect of over 45% in size. The method, boiled down: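 Viability was counter-screened in parallel with the p53 agonist reporter by measuring intracellular ATP luminescence in the same HCT-116 p53RE-bla wells after 16 h compound treatment at 37 C.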
Experiment [9] concerns the target 5-hydroxytryptamine receptor 2A (Homo sapiens) (UniProt P28223). The experiment can be described thus: 5-hydroxytryptamine receptor 2A (HTR2A) small molecule antagonists, cell-based qHTS assay (AID 1963586). Further: nearly all actives have a fitted effect of over 45% in size. Further: potency means the concentration at half of the fitted maximal effect. The procedure, abridged: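 CHO cells stably expressing human HTR2A were plated for 18 h at 37 C, then loaded with calcium dye for 1 h. Compounds were preincubated 5 min at room temperature before DOI (4 nM solution) was added. Kinetic fluorescence was read for 3 min.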

Experiment [10] addresses Muscarinic acetylcholine receptor M1 (Homo sapiens) (UniProt P11229). Briefly: Cholinergic receptor muscarinic 1 (CHRM1) small molecule antagonists, cell-based qHTS assay (AID 1963588). Further: nearly all actives have a fitted effect of over 40% in size. The procedure, abridged:
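Compounds were tested at 15 concentrations in three independent runs. Dye-loaded CHRM1-CHO cells were exposed 5 min at room temperature before stimulation by acetylcholine added at 50nM. Intracellular calcium was read kinetically on FDSS for 3 min.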

For experiment [11] the target is unchanged. The experiment can be described thus: Cholinergic receptor muscarinic 1 (CHRM1) small molecule agonists, cell-based qHTS assay (AID 1963589). Further: nearly all actives have a fitted effect of over 35% in size. The method, boiled down: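 Cells were plated and incubated 18 h at 37 C/5% CO2, loaded with calcium dye for 1 h at 37 C, then treated with compounds in DMSO. Fluorescence was recorded kinetically at 1 sec intervals.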

The target of experiment [12] is D(2) dopamine receptor (Homo sapiens) (UniProt P14416). Briefly: Dopamine D2 receptor (DRD2) small molecule agonists, cell-based qHTS assay (AID 1963594). Further: nearly all actives have a fitted effect of over 35% in size. The method, boiled down:
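HEK293 cells stably expressing human DRD2, pre-treated with PDE inhibitor Ro20-1724 (0.1 mM final) and compound 10 min at room temperature, then stimulated with NKH477 (200nM […]) for 30 min. cAMP read by HTRF (665/620 nm).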

The target of experiment [13] is 5-hydroxytryptamine receptor 2A (Homo sapiens) (UniProt P28223). Briefly: 5-hydroxytryptamine receptor 2A (HTR2A) small molecule agonists, cell-based qHTS assay (AID 1963587). Further: nearly all actives have a fitted effect of over 30% in size. The method, boiled down: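 CHO cells stably expressing human HTR2A, plated 18 h, loaded with calcium dye 1 h at 37 C. Agonist mode: compounds added and intracellular calcium fluorescence recorded kinetically for 2 min at 1 sec intervals.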
5-hydroxytryptamine receptor 2A (Homo sapiens), sequence (P28223 whole entry, looked up): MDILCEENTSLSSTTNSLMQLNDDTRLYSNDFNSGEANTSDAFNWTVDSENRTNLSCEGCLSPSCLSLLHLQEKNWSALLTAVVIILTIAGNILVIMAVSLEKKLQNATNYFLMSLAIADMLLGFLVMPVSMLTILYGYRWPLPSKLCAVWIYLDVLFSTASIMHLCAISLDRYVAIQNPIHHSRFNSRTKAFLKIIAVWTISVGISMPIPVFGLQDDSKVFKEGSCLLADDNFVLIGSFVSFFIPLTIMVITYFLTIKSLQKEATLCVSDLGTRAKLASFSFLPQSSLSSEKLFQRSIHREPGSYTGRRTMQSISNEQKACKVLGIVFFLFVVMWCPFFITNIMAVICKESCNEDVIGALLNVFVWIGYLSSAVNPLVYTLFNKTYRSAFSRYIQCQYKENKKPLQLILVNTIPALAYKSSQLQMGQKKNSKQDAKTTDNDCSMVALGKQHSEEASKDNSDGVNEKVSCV

Experiment [14] is described as follows: cAMP Responsive Elements (CRE) small molecule agonists, cell-based qHTS assay (AID 1963590). The procedure, abridged: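 Cells carrying a CRE-driven beta-lactamase reporter (HEK 293T) are seeded, incubated overnight (18 h), and treated with test compounds for 3 h at 37 C; reporter activity is then detected with a FRET substrate after 2 h at room temperature.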

The nature of experiment [15]: cAMP Responsive Elements (CRE) small molecule antagonists, cell-based qHTS assay (AID 1963591; active means well fitted inhibition curve with a large enough effect in the signal ratio in the repeat runs, not every such curve was filed as active; the % refers to the signal ratio). The procedure, abridged: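 Cells (CRE-bla HEK 293T, DMEM with 10% dialyzed FBS and 25 mM HEPES) are seeded and incubated 18 h. Compounds are added with NKH477 agonist at 0.25 uM final for 3 h, then FRET substrate for 2 h.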
Experiment [16] has as its target Beta-2 adrenergic receptor (Homo sapiens) (UniProt P07550). Briefly: Adrenergic beta2 receptor (ADRB2) small molecule antagonists, cell-based qHTS assay (AID 1963592). Further: series mostly up to about 92 µM; nearly all actives have a fitted effect of over 50% in size. The method, boiled down: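 Assay format: CHO-ADRB2 cells, 18-20hr seeding at 37C/5% CO2, then compound plus 1nM isoproterenol agonist mix for 0.5hr RT. Homogeneous time-resolved fluorescence cAMP detection after 1hr, expressed as 665/615 nm ratio.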

Experiment [17] has the same target. Briefly: Adrenergic beta2 receptor (ADRB2) small molecule agonists, cell-based qHTS assay (AID 1963593).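 Further: CHO cells stably overexpressing human ADRB2.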 The procedure, abridged:
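CHO cells stably over-expressing ADRB2 were plated overnight at 37C, then dosed with compounds plus a stimulation mix containing 100uM IBMX and 25uM Ro-20-1724 for 0.5hr at room temperature. cAMP was measured by HTRF competition, 1hr.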

Experiment [18] concerns the target D(2) dopamine receptor (Homo sapiens) (UniProt P14416). Briefly: Dopamine D2 receptor (DRD2) small molecule antagonists, cell-based qHTS assay (AID 1963595; active means well fitted inhibition curve with a large enough effect in the signal ratio in the repeat runs, with a control signal flat; the % refers to the signal ratio). The method, boiled down:
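HTRF cAMP read-out at 665 and 620 nm emission (340 nm excitation). Antagonist mode: compounds were tested against 12 nM quinpirole in DRD2-HEK293 cells, with 200 nM NKH477 raising cAMP and 0.1 mM Ro20-1724 blocking its breakdown.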

Beta-2 adrenergic receptor (Homo sapiens), sequence (P07550 whole entry, looked up): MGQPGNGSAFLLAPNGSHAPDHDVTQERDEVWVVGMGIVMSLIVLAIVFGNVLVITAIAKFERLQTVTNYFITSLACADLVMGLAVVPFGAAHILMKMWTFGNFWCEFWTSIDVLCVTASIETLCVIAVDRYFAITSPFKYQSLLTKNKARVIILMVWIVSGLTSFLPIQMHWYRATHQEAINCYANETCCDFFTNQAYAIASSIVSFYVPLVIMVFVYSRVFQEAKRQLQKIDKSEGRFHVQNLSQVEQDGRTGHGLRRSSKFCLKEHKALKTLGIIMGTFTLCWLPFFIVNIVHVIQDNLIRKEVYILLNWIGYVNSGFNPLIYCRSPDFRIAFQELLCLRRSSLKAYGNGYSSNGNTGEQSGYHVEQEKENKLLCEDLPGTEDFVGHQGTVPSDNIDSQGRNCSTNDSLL
D(2) dopamine receptor (Homo sapiens), sequence (P14416 whole entry, looked up): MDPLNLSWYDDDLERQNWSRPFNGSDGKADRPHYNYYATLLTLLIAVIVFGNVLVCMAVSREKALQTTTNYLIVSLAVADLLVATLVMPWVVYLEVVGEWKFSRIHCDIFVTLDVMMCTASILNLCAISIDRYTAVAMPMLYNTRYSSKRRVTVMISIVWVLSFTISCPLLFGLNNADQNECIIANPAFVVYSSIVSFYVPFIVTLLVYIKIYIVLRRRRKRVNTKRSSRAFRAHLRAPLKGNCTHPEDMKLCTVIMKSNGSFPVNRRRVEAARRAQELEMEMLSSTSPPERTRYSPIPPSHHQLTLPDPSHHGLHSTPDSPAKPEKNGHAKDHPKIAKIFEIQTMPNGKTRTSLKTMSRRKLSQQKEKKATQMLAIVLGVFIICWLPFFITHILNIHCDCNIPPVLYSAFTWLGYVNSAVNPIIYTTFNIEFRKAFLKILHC
Muscarinic acetylcholine receptor M1 (Homo sapiens), sequence (P11229 whole entry, looked up): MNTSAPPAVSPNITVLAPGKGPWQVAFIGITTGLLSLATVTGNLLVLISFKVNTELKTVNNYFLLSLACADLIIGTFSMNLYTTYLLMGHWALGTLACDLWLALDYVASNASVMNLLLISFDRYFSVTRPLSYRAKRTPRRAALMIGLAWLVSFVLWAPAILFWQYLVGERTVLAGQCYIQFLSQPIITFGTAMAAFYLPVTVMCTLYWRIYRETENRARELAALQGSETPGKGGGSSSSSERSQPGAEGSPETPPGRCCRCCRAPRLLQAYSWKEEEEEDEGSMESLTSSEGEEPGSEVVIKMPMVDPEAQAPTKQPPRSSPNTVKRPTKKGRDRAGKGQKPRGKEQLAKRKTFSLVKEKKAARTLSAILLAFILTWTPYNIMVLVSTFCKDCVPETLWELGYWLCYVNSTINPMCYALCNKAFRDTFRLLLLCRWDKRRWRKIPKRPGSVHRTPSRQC
KiSS-1 receptor (Homo sapiens), sequence (Q969F8 whole entry, looked up): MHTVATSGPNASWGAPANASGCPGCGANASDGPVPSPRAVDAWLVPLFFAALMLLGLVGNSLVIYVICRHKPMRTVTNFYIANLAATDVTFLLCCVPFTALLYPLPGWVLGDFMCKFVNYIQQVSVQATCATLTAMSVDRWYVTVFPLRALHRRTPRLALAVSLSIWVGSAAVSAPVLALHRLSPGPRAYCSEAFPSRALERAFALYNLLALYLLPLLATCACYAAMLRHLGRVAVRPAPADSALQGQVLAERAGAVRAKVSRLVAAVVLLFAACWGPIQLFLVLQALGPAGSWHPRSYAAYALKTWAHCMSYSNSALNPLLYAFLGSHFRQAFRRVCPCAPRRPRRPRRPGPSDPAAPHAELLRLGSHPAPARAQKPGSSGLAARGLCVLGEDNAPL

As for `CN(C)c1ccc(N=NS(=O)(=O)O)cc1`, the Potency result in [1], in experiment [3], in [4], in experiment [5], in experiment [6] and in experiment [7] was “inactive” throughout. Moreover, the Potency result in experiment [8], in experiment [9], in [10], in experiment [11] and in [12] was “inactive” throughout. The Potency in experiment [2] was 25.6 µM (active).

With `CCCCCCCCCCCCCCCC(=O)OCC`, the Potency result in [1], in experiment [2], in experiment [3], in experiment [4], in experiment [6] and in experiment [7] was “inactive” throughout. Further, the Potency result in [8], in experiment [9], in experiment [13], in experiment [10], in [11] and in [14] was “inactive” each time. In addition, the Potency entry in [15], in experiment [16], in experiment [17], in [12] and in [18] was “inactive” throughout.

Turning to `Cc1nnc(SCC2=C(C(=O)O)N3C(=O)[C@@H](NC(=O)Cn4cnnn4)[C@H]3SC2)s1`, the Potency entry in experiment [1], in [2], in [3], in experiment [4], in [6] and in experiment [7] was “inactive” each time. Further, the Potency result in experiment [8], in [9], in experiment [13], in experiment [10], in [14] and in [15] was “inactive” in each case. Moreover, the Potency entry in experiment [17], in experiment [12] and in [18] was “inactive” each time.

For `OC/C=C/c1ccccc1`, the Potency entry in [1], in [2], in [3], in [4], in experiment [6] and in [7] was “inactive” in each case. In addition, the Potency entry in experiment [8], in experiment [9], in experiment [13], in [10], in experiment [11] and in experiment [14] was “inactive” in each case. Further, the Potency result in experiment [15], in experiment [16], in experiment [17], in experiment [12] and in [18] was “inactive” in each case.

In the case of `O=C(OCC(COC(=O)c1cccnc1)(COC(=O)c1cccnc1)COC(=O)c1cccnc1)c1cccnc1`, the Potency result in [1], in experiment [2], in experiment [3], in experiment [4], in experiment [6] and in [7] was “inactive” each time. Further, the Potency entry in experiment [8], in experiment [9], in [13], in experiment [10], in experiment [11] and in experiment [14] was “inactive” in each case. The Potency result in experiment [16], in [17], in experiment [12] and in experiment [18] was “inactive” throughout.

As for `CCCCCCCCCCCCOC(C)=O`, the Potency result in experiment [1], in [2], in experiment [3], in [4], in experiment [6] and in experiment [7] was “inactive” in each case. Besides, the Potency entry in experiment [8], in [13], in experiment [10], in experiment [11], in experiment [14] and in experiment [16] was “inactive” in each case. Also, the Potency entry in experiment [17], in experiment [12] and in experiment [18] was “inactive” throughout. Further, in experiment [9], the Potency is 2.11 µM (active).

As to `NNC(=O)CCCCC(=O)NN`, the Potency entry in experiment [1], in experiment [2], in experiment [3], in experiment [4], in experiment [6] and in experiment [7] was “inactive” each time. Further, the Potency entry in [8], in experiment [9], in experiment [13], in experiment [10], in experiment [11] and in experiment [14] was “inactive” throughout. Further, the Potency entry in [15], in [16], in experiment [17], in experiment [12] and in [18] was “inactive” throughout.

In the case of `Cc1nc2ccccc2c(=O)o1`, the Potency result in [1], in experiment [2], in experiment [3], in experiment [4], in experiment [6] and in [7] was “inactive” throughout. Further, the Potency entry in experiment [8], in experiment [9], in experiment [13], in experiment [10], in [11] and in experiment [15] was “inactive” in each case. The Potency result in experiment [16], in experiment [12] and in [18] was “inactive” throughout.

Source of the values: PubChem BioAssay (Tox21).
